Laboratory results taken from PubChem BioAssay (Tox21).
Several values for one entry are separate records, joined by “and”; a condition that tells them apart may be missing. Equal values may be shown once. Inconclusive results are not listed. Entries that show only a call come without a potency. A number with no mark means an inactive call. Activity calls are given as the source filed them. Calls follow the shape of the dose curve; as a rule, active = well fitted inhibition curve with a large enough effect in the repeat runs; inconclusive = weak or mixed curves; inactive = no such curve, though single readings can be large or run the other way.

These compounds were tested against Cytochrome P450 2C9 (Homo sapiens) (UniProt P11712) (assay: Cytochrome P450 Family 2 Subfamily C Member 9 (CYP2C9) small molecule antagonists: luciferase reporter qHTS assay (AID 1671198; also: nearly all actives have a fitted effect of over 50% in size)). Settings: P450-Glo CYP2C9 enzyme assay, luciferin luminescence; series mostly up to 115 µM.
Chain of Cytochrome P450 2C9 (Homo sapiens) (P11712 whole entry, looked up): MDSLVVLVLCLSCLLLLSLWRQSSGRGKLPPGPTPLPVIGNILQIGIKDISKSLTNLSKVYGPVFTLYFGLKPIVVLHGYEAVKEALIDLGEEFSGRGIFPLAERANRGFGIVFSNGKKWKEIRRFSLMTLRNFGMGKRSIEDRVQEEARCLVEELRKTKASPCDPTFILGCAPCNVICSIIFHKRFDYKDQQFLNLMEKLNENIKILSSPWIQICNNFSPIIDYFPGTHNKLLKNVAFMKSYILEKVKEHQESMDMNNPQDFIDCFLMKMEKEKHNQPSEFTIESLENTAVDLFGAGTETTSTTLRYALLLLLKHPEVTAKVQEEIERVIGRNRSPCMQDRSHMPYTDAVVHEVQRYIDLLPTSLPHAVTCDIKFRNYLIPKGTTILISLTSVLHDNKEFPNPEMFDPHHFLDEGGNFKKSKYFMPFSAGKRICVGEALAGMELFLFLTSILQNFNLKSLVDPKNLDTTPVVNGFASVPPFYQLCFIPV
Text: U.S. Tox21 Program National Center for Advancing Translational Sciences [NCATS] U.S. Environmental Protection Agency [EPA] National Institutes of Environmental Health Sciences [NIEHS] National Toxicology Program [NTP] U.S. Food and Drug Administration [FDA] Tox21 Assay Overview: Cytochrome P450 (CYP) enzymes are membrane-bound hemeproteins that play a key role in metabolism of drugs and xenobiotics. Evaluation of the effect of chemicals on CYP isozymes is useful to minimize the adverse drug reactions and toxicities in drug development process. Tox21 chemicals were tested for their effect on CYP enzyme activities by using P450-Glo (TM) screening systems (Promega Corporation, Madison, WI). These systems provide a luminescent method containing proluciferin substrates and are converted to luciferin products by CYP isozymes. The luciferin products formed are detected with a luciferin detection reagent, and the amount of light produced is proportional to CYP activity. P450-Glo (TM) CYP2C9 screening system (Catalog. No. V9790) was used to detect the compounds that interfere in CYP2C9 activity.
Tox21 Assay Protocol Summary: Two ul of enzyme-substrate mix was dispensed into medium binding white/solid 1536-well plates (Greiner Bio-One North America Inc., Monroe, NC) using a BioRaptr Flying Reagent Dispenser (FRD, Beckman Coulter, Brea, CA). […] The assay plates were incubated at room temperature for 10 min. Then 2 ul of NADPH regeneration solution was added to each well of the assay plates using an FRD and incubated at 37C for 1 h. The reaction was stopped by adding 4 ul of detection reagent using an FRD and after 20 min incubation at room temperature the luminescence signal was measured using a ViewLux plate reader (Perkin Elmer, Shelton, CT). Data were expressed as relative luminescence units.
Potency is read from the fitted curve at half-maximal effect.

Question: `Cc1scc2c1N(C(=O)CN1CCN(C)CC1)c1ccccc1NC2=O` was tested. Which Potency did it give?
Answer: inactive

Question: With `O=C(O[C@@H]1Cc2c(O)cc(O)cc2O[C@@H]1c1cc(O)c(O)c(O)c1)c1cc(O)c(O)c(O)c1` as the compound, how does the Potency read?
Answer: 40 µM (active) and 27.2 µM (active)

Question: Which Potency does the source give for `Cc1cc(Cc2cc(C)cc(C(C)(C)C)c2O)c(O)c(C(C)(C)C)c1` here?
Answer: 3.57 µM (active) and 3.56 µM (active)

Question: With `CCCCCCC(O)CCCCCCCCCCC(=O)O` (stereo not given) as the compound, how does the Potency read?
Answer: inactive

Question: How did the Potency turn out when `CCCC(=O)c1ccccc1` was run?
Answer: inactive

Question: `CCOc1ccccc1C(N)=O` was tested. Which Potency did it give?
Answer: inactive

Question: How did the Potency turn out when `COC(=O)/C=C/c1ccccc1` was run?
Answer: inactive

Question: With `OCCN1CCNCC1` as the compound, how does the Potency read?
Answer: inactive

Question: Which Potency does the source give for `CO[Si](OC)(OC)c1ccccc1` here?
Answer: inactive

Question: With `O=Cc1ccc(Cl)cc1` as the compound, how does the Potency read?
Answer: inactive

Question: With `[Cl][In]([Cl])[Cl]` as the compound, how does the Potency read?
Answer: inactive

Question: For `Cc1ccc(S(=O)(=O)Oc2ccc(N=Nc3ccc(-c4ccc(N=Nc5c(O)ccc6cc(S(=O)(=O)O)cc(S(=O)(=O)O)c56)c(C)c4)cc3C)cc2)cc1`, which Potency is on record?
Answer: 35.7 µM (active) and 26 µM (active)

Question: `O=C1NCC2(CCN(CCc3ccccc3)CC2)O1` was tested. Which Potency did it give?
Answer: inactive

Question: `CC(=O)O[C@]1(C(C)=O)CC[C@H]2[C@@H]3C[C@H](C)C4=CC(=O)CC[C@]4(C)[C@H]3CC[C@@]21C` was tested. Which Potency did it give?
Answer: 3.99 µM (active) and 13.8 µM (active)

Question: For `CCCCCCCCCCCCCC[P+](CCCC)(CCCC)CCCC`, which Potency is on record?
Answer: 28.1 µM (active) and 50.2 µM (active)

Question: How did the Potency turn out when `Cc1cccc2n[nH]nc12` was run?
Answer: inactive

Question: How did the Potency turn out when `COC(c1ccccc1)(c1ccccc1)[C@H](Oc1nc(C)cc(C)n1)C(=O)O` was run?
Answer: inactive

Question: `c1ccc2cc3c(ccc4ccccc43)cc2c1` was tested. Which Potency did it give?
Answer: 25.2 µM (active)

Question: How did the Potency turn out when `c1ccc2c(c1)-c1cccc3c1c-2cc1ccccc13` was run?
Answer: inactive

Question: Which Potency does the source give for `C=CC(=O)OCCCCCCCC` here?
Answer: inactive

Question: `Cc1ccc(-c2cc(C(F)(F)F)nn2-c2ccc(S(N)(=O)=O)cc2)cc1` was tested. Which Potency did it give?
Answer: 12.6 µM (active) and 11.2 µM (active) and 8.71 µM (active)

Question: `O=C1Nc2ccccc2C1(c1ccc(O)cc1)c1ccc(O)cc1` was tested. Which Potency did it give?
Answer: 6.33 µM (active) and 3.89 µM (active)

Question: Which activity change, negative = inhibition does the source give for `NC(Cc1ccc(Cl)cc1)C(=O)O` (stereo not given) here?
Answer: 6.61% [at 0.435 µM]

Question: Which Potency does the source give for `Nc1nc2ccccc2[nH]1` here?
Answer: inactive

Question: With `Cc1ccnc2c1NC(=O)c1cccnc1N2C1CC1` as the compound, how does the Potency read?
Answer: inactive

Question: How did the Potency turn out when `CC(C)(C)NCC(O)COc1ccccc1OCC1CCCO1` (stereo not given) was run?
Answer: inactive

Question: For `CC(C)(c1ccccc1)c1ccc(Nc2ccc(C(C)(C)c3ccccc3)cc2)cc1`, which Potency is on record?
Answer: 3.55 µM (active) and 5.64 µM (active)

Question: Which Potency does the source give for `CNC1(C)C2CCC(C2)C1(C)C` (stereo not given) here?
Answer: inactive

Question: For `CC1COC(=O)O1` (stereo not given), which Potency is on record?
Answer: inactive

Question: For `CC1=CC(=O)c2ccccc2C1=O`, which Potency is on record?
Answer: 22.4 µM (active) and 13.8 µM (active)

Question: `C=CC(=O)OCCCCCCOC(=O)C=C` was tested. Which Potency did it give?
Answer: 64.1 µM (active) and 56.4 µM (active)

Question: How did the Potency turn out when `COC(=O)c1cccc(C(=O)OC)c1` was run?
Answer: inactive

Question: With `C=CS(=O)(=O)O` as the compound, how does the Potency read?
Answer: inactive

Question: Which Potency does the source give for `CCCCC(CC)COC(=O)CC(C(=O)OCC(CC)CCCC)S(=O)(=O)O` (stereo not given) here?
Answer: 15.3 µM (active) and 12.6 µM (active)

Question: For `CC1COc2c(N3CCN(C)CC3)c(F)cc3c(=O)c(C(=O)O)cn1c23` (stereo not given), which Potency is on record?
Answer: inactive

Question: With `Cc1cccc(O)c1C` as the compound, how does the Potency read?
Answer: inactive

Question: Which Potency does the source give for `NC(N)=NC(=O)Cc1c(Cl)cccc1Cl` here?
Answer: inactive

Question: `Nc1nc(=S)c2[nH]cnc2[nH]1` was tested. Which Potency did it give?
Answer: 38.9 µM (active) and 71 µM (active) and 30.9 µM (active)

Question: `Cc1cc(C2(c3cc(C)c(O)cc3C)OS(=O)(=O)c3ccccc32)c(C)cc1O` was tested. Which Potency did it give?
Answer: 5.03 µM (active) and 7.96 µM (active)

Question: How did the Potency turn out when `Nc1ccc2cc3ccccc3cc2c1` was run?
Answer: 32.3 µM (active) and 31.7 µM (active)
